# Test results as given in PubChem BioAssay AID1469 (National Center for Advancing Translational Sciences (NCATS), 2008).
# Out of some 280,000 compounds screened, about 180 (0.064%) were called active. Calls follow the shape of the dose curve; as a rule, active = well fitted inhibition curve with a large enough effect; inconclusive = small, poorly fitted or top-dose-only effect, or effect the other way; inactive = flat fitted curve, though single readings scatter. Shown is part of a subset that was picked to be rich in actives. A call without a number means that no potency is given here.
# Molecular target: Thyroid hormone receptor beta (Homo sapiens) (UniProt P10828)
# Sequence (P10828 whole entry, looked up): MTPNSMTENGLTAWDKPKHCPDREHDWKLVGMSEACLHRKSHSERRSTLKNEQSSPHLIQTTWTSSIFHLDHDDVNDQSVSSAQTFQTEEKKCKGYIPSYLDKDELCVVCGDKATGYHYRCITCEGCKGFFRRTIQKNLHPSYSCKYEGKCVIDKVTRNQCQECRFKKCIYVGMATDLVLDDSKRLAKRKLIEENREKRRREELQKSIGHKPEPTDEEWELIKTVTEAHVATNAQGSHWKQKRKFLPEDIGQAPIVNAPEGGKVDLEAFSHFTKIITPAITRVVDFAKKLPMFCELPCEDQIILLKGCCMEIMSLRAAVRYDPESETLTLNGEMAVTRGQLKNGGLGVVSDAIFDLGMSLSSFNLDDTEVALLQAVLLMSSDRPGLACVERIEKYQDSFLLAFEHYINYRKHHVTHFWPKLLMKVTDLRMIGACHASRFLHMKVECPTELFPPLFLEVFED
# Assay: qHTS for Inhibitors of the Interaction of Thyroid Hormone Receptor and Steroid Receptor Coregulator 2; also: nearly all actives have a fitted effect of over 50% in size
# Details: TRbeta-SRC2 peptide binding, fluorescence polarization, receptor liganded with 1 µM T3; series mostly up to 201 µM
# Excerpt: NIH Molecular Libraries Probe Production Network [MLPCN]
# NIH Chemical Genomics Center [NCGC]
# Assay Provider: R. Kip Guy, St. Jude Children's Research Hospital
# Thyroid receptor (TR) regulates many homeostatic processes including basal metabolism, cardiovascular function, body weight, and lipid trafficking. TR modulators are potential therapeutics for obesity and hyperlipidemias but current thyroid analogs have undesirable side effects, particularly cardiac stimulation. To identify inhibitors that specifically prevent the interaction of TR with the steroid receptor coregulator 2 (SRC2), a fluorescence polarization assay was screened. This assay detects interaction of the ligand-binding domain of human TRb with a Texas Red labeled SRC2 peptide, corresponding to a 20 amino acid region of the nuclear receptor interaction domain (Arnold et al., 2006). Small molecule inhibitors that block the interaction of TR and SRC2 are detected by a decrease in fluorescence polarization.
# Arnold, L. A.; Estebanez-Perpina, E.; Togashi, M.; Shelat, A.; Ocasio, C. A.; McReynolds, A. C.; Nguyen, P.; Baxter, J. D.; Fletterick, R. J.; Webb, P.; Guy, R. K. A high-throughput screening method to identify small molecule inhibitors of thyroid hormone receptor coactivator binding. Sci STKE 2006, p 13.
# NCGC Assay Protocol Summary:
# For screening, 5 uL/well 0.6 uM TRb and 20 nM SRC2 Texas Red in protein buffer (20mM Tris hydrochloride, 100mM NaCl, 10% glycerol, 1mM EDTA, 0.01% NP-40, 1mM DTT, 1uM T3 and 5% DMSO) was dispensed into black solid 1536-well plates (Grenier) using a solenoid-based dispenser. Following transfer of 23 nL compound or DMSO vehicle by a pin tool, the plates were centrifuged 15 s at 1000 RPM and incubated 5 hr at ambient temperature. The plates were read by an Envision (Perkin Elmer) to detect fluorescence polarization of SRC2 Texas Red (555 nm excitation and 632 nm emission). Data were normalized to unbound (all components except TRb) and bound SRC2 Texas Red controls. In this assay, we provide % activity data for each concentration as well as potencies for the active compounds.
# Keywords: NIH Roadmap, MLPCN, MLI, MLSMR, qHTS, NCGC, qHTS, thyroid hormone receptor, steroid receptor coactivator, fluorescence polarization
# Potency is read from the fitted curve at half-maximal effect.
row,SMILES,Potency
1,CCOP(=O)(SC(C)CC)SC(C)CC (stereo not given),inactive
2,[Ga]#[As],inactive
3,CC[N+](C)(CC)CCC[n+]1c(-c2ccccc2)c2cc(N)ccc2c2ccc(N)cc21,44.7 µM (active)
4,Oc1ccc(C2(c3ccc(O)cc3)c3ccccc3-c3ccccc32)cc1,inactive
5,COc1nc(C)nc(NC(=O)NS(=O)(=O)c2ccccc2CCC(F)(F)F)n1,inactive
